Compounds with a hit are over-represented: about 1.5% of the library has one in this group of screens.
Mtb hypoxia rep: inhibitors of hypoxia-regulated fluorescent reporter in Mycobacterium tuberculosis | fluorescence inhibition, % (concentration not given with the values) | M. tuberculosis hypoxia-regulated fluorescent reporter, fluorescence | 0.1% of 300,000 active; in the data active = fluorescence inhibition mostly above about 23%, no sharp cut-off; inactive = mostly below about 17%
3CLpro inhibitor: SARS-CoV 3CLpro protease inhibition; recombinant SARS-CoV 3CLpro, quenched FRET peptide cleavage; inhibition, % at 6 µM; 0.14% of 290,000 active; AID 1706; in the data active = inhibition above about 12%
DUSP3 inh: DUSP3 (human) phosphatase inhibition | P51452 | recombinant VHR phosphatase, pNPP absorbance | inhibition, % at 13.3 µM | 0.52% of 290,000 active | AID 1654; in the data active = inhibition above about 50%
Target sequence (P51452 whole entry, looked up): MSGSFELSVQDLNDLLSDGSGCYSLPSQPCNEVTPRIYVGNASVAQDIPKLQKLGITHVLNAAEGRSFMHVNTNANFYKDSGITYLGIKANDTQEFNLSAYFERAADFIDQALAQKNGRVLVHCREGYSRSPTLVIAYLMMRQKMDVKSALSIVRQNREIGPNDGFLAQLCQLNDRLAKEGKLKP
MazEF act: increases E. coli MazEF RNase cleavage of RNA. P0AE70. FAM/BHQ RNA-DNA oligo cleavage fluorescence, 5 h. activation, % at 20 µM. 0.32% of 350,000 active; in the data active = activation above about 50%
Target sequence (P0AE70 whole entry, looked up): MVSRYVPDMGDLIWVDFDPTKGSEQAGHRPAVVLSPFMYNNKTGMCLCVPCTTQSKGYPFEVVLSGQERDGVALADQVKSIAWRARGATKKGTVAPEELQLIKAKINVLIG
PrP 5UTR inh: suppresses PrP 5' UTR mRNA reporter expression; 0.35% of 340,000 active; AID 488862; inhibition, % (concentration not given with the values); cell-based PrP 5' UTR mRNA reporter, plate reader; in the data active = inhibition above about 52%; note: 0 = median of the neutral control wells
PrPC TRFRET: reduces human prion protein on the cell surface | inhibition, % at 13.8 µM | cell surface PrPC, TR-FRET read-out | 0.43% of 370,000 active | P04156; in the data active = inhibition above about 24%; note: 0% = median of the test wells and 100% = reference compound wells
Starred values were filed as active, the others as inactive; / = no result given.

SMILES	Mtb hypoxia rep	3CLpro inhibitor	DUSP3 inh	MazEF act	PrP 5UTR inh	PrPC TRFRET
Cc1ccc(-n2c(SCC(=O)N3CC(=O)Nc4ccccc43)nc3ccccc3c2=O)cc1	-3.2	3.2	4.6	10.7	-15.3	7.0
COc1ccc2c(c1)c(=O)oc1c(C)c(OCc3cc(C(=O)O)oc3C)ccc12	-10.6	5.5	115.9	-6.7	-10.0	5.5
COc1ccccc1N1CCN(C2CCCN(C(=O)CCn3cncn3)C2)CC1 (stereo unspecified)	-1.9	-3.5	57.1*	2.2	5.6	-11.3
O=C(Nc1ncccn1)c1ccc([N+](=O)[O-])o1	7.1	-2.3	7.8	91.5*	-11.9	1.8
COc1ccc2oc(=O)c(-c3csc(Nc4cccc(O)c4)n3)cc2c1	8.6	2.8	2.9	132.5*	-84.8	-1.1
CC(=O)N1CCC(=NNS(=O)(=O)c2cccc([N+](=O)[O-])c2)CC1	-0.9	4.1	8.3	53.0*	-19.6	-18.3
COC(=O)[C@@H](Cc1c[nH]c2ccccc12)NC(=O)c1ccc2c(c1)OCO2	-17.8	-3.5	52.6*	-7.3	-53.9	-5.8
Cc1ccnc(NC(=O)COC(=O)C23CC4CC(CC(C4)C2)C3)n1	13.6	4.7	31.3	-2.7	-21.7	-1.1
CCOc1ccc(C=NNC(=O)c2nnn(-c3nonc3N)c2-c2cccs2)cc1	6.3	/	/	/	/	/
CCOC(=O)N1CCC(NC(=O)c2cccn3c(=O)c4cc(Br)ccc4nc23)CC1	1.1	1.4	83.6*	21.3	-6.6	-13.5
CCNC(=S)NN=Cc1cccc(C)c1	-0.4	/	/	/	/	/
Cc1cc(NC(=O)CSc2nc(C(C)(C)C)nc3ccccc23)no1	-1.1	2.1	25.2	-1.9	-31.2	1.1
C=C1C(=O)OC2CC1C(O)CC(C)=CCCC(C)=CC(O)CC2C (stereo unspecified)	/	/	/	-1.6	-50.5	33.3*
COc1ccccc1N1CCN(C2CCCN(C(=O)C3=NN(C)C(=O)CC3)C2)CC1 (stereo unspecified)	10.0	-0.8	52.1*	7.3	1.5	-4.6
N#Cc1ccccc1NC(=O)COC(=O)c1ccc(F)cc1F	10.7	0.8	53.3*	4.8	-21.5	4.5
COc1ccc(S(=O)(=O)N(C)CC2Oc3ccc(NS(=O)(=O)c4ccc(F)cc4)cc3C(=O)N(C(C)CO)CC2C)cc1 (stereo unspecified)	4.5	/	/	/	/	/
CCCCCc1c(C)nc(N2CCc3ccccc32)[nH]c1=O	-1.7	4.1	52.9*	2.2	-31.3	0.5
COc1cc(-c2noc(C)c2C#Cc2ccc(N)cc2)cc(OC)c1OC	-4.1	-1.6	36.0	-4.2	65.0*	12.2
Cc1ccccc1CS(=O)(=O)c1ncc(Cl)c(C(=O)Nc2ccc(F)cc2)n1	1.7	-2.7	7.1	8.5	14.5	7.8
O=C(c1ccccc1)N1CCC(c2nc3c(nnn3Cc3ccco3)c(=O)[nH]2)CC1	8.2	0.6	50.0*	6.3	-5.5	0.5
Cc1nn(C)c(Cl)c1S(=O)(=O)NC(c1ccccc1)[C@]1(C)CC1C(C)C(=O)Nc1ccc2ccccc2c1 (stereo partly specified)	-2.3	/	/	/	/	/
COc1ccc(N(C)S(=O)(=O)c2cccc(C(=O)N3CCN(Cc4ccc5c(c4)OCO5)CC3)c2)cc1	0.4	/	/	3.5	-3.5	16.0
CS(=O)(=O)c1sc(C#N)c2c1C(=O)CC(c1ccccc1)C2 (stereo unspecified)	/	0.9	22.8	6.0	1.5	50.6*
Cc1ccsc1C=NNc1cccc(C(=O)O)c1	8.2	/	/	/	/	/
COC(=O)CSc1cc([N+](=O)[O-])cc2c1c(C1OCCO1)nn2-c1ccccc1	6.1	-6.0	-5.6	113.8*	1.6	-2.8
SMILES	Mtb hypoxia rep	3CLpro inhibitor	DUSP3 inh	MazEF act	PrP 5UTR inh	PrPC TRFRET
CCOc1cc2c(cc1/C=C/c1noc(C)c1[N+](=O)[O-])OC(C)C2 (stereo unspecified)	/	-2.6	26.3	370.5*	-3.9	7.0
CN(C)CCCNC(=O)c1cc(C(=O)c2ccccc2)c[nH]1	6.0	1.1	5.2	4.7	-7.8	-5.3
CCCCCCCCC=CCCCCCCCC(=O)NCCc1ccc(O)c(O)c1	0.5	/	/	/	/	/
CC1CN(C(C)CO)C(=O)c2cc(NC(=O)C3CCCCC3)ccc2OC1CN(C)S(C)(=O)=O (stereo unspecified)	19.0	/	/	/	/	/
COc1ccc(C(=O)NC(=S)Nc2ccc(S(=O)(=O)Nc3cc(OC)nc(OC)n3)cc2)cc1	3.6	7.5	17.0	-3.6	-1.9	4.7
CCN1C(=O)C2C(c3ccc(C)cc3)N3C(=O)N(c4cccc(Cl)c4)C(=O)[C@@]3(C)C2C1=O (stereo partly specified)	13.9	/	/	/	/	/
C=CCOc1ccc(/C=C/C(C)=NO)cc1	16.8	/	/	/	/	/
COc1ccc(CCNC(=O)c2ccc(Cl)cc2)cc1	36.7*	-2.3	18.6	-5.8	-17.0	7.2
O=C(COC(=O)c1ccc(Cl)cc1)NC(=O)NC1CCCC1	7.6	/	/	0.9	1.4	-2.3
COc1ccc(OC)c(-c2cc(C(=O)Nc3ccc(F)cc3F)no2)c1	11.2	3.0	49.8	-75.8	-0.8	7.2
FC(F)Sc1ccc(NC(=S)NC(c2ccccc2)c2ccccc2)cc1	7.8	4.9	6.7	127.1*	-13.0	1.0
CCOc1ccc(C(c2nnnn2C(C)(C)C)N2CCN(C(=O)c3ccco3)CC2)cc1 (stereo unspecified)	8.7	0.6	59.1*	4.4	-6.4	-5.5
CN(Cc1c(C(=O)NN=Cc2cc(F)ccc2F)nnn1-c1nonc1N)C1CCCCC1	1.1	/	/	/	/	/
CCOc1ccc2oc(C(=O)OCC(=O)NCc3ccc(OC)cc3)c(C)c2c1	32.4*	/	/	-0.1	-14.9	0.6
COC(=O)Nc1nc(-c2ccccc2)c(C(=O)c2ccc(Cl)cc2)s1	1.8	-3.1	12.9	52.3*	24.8	-0.9
CCN(CC)c1ccc(C=NNc2ccc(C)cc2)c(O)c1	17.8	/	/	/	/	/
CN(CC(=O)Nc1ccccc1Cl)CC(=O)N(C)c1c(N)n(Cc2ccccc2)c(=O)[nH]c1=O	-24.5	/	/	0.2	-5.8	-1.3
COc1ccc(C=NNc2ccc(C(=O)O)cc2)c(OC)c1OC	11.0	/	/	/	/	/
Cc1cc(C)c2nc(NNC(=O)c3ccc(S(=O)(=O)N4CCc5ccccc5C4)cc3)sc2c1	6.7	3.1	7.6	0.8	16.9	21.4
COc1ccc(-c2nc(-c3ccncc3)no2)cc1	6.2	-2.2	15.5	90.9*	-97.7	-1.2
CC1=CC(=O)C(C(C)C)=CC1=NOC(=O)c1cccc([N+](=O)[O-])c1	5.2	/	/	/	/	/
CCOC(=O)C1=C(C)N=c2s/c(=C/c3ccccc3)c(=O)n2C1c1ccc(OC)c(OC)c1 (stereo unspecified)	/	5.7	-0.8	84.7*	-5.2	-0.8
O=C(NCc1ccccc1)C1=CC(c2coc3ccccc3c2=O)CC(OCc2ccc(CO)cc2)O1 (stereo unspecified)	9.9	/	/	/	/	/
O=C(Nc1ccc(N2CCOCC2)c(Cl)c1)c1cccc(-n2cnnc2)c1	-5.6	-0.9	22.6	4.0	-22.2	-2.7
Cc1ccccc1OCCC(=O)NNC(=O)c1ccccc1F	32.6*	/	/	6.0	-27.2	3.0
Cc1cc(=O)oc2cc(OC(=O)c3ccccc3)ccc12	/	4.6	7.4	8.7	-7.9	-3.0
O=[N+]([O-])c1ccc(-n2cnc3ccccc32)c([N+](=O)[O-])c1	41.6*	2.8	-15.2	1.1	-23.8	-55.8
